Laboratory results reported in PubChem BioAssay (EPA / NIEHS).
Activity calls are given as the source filed them. Rule for the calls: active = hit-call score of the fitted dose curve at least 0.9, where 1 is the maximum; inactive = score below 0.9.

Key:
[1] = target: Transcriptional activator Myb (Homo sapiens) (UniProt P10242); assay: ATG_Myb_CIS: Attagene CIS-FACTORIAL HepG2 Assay for human Myeloblastosis (Myb) Proto-Oncogene Transcription Factor (AID 2282986); details: HepG2 Attagene CIS-FACTORIAL Myb reporter transcription; actives raise or lower the signal
How it was run: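 After 24 h of compound dosing, total RNA from transfected HepG2 cells is reverse-transcribed and the reporter sequences amplified, labeled and separated by capillary electrophoresis. Values come from bidirectional fitting against DMSO.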

[2] = target: Nuclear respiratory factor 1 (Homo sapiens) (UniProt Q16656); assay: ATG_NRF1_CIS: Attagene CIS-FACTORIAL HepG2 Assay for human Nuclear Respiratory Factor 1 (NRF1) Orphan Gene (AID 2282987); details: HepG2 NRF1 cis-element reporter, Attagene multiplex; actives raise or lower the signal
How it was run: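 Measured: fluorescent reporter-specific RT-PCR products from transfected HepG2 cells, separated by capillary electrophoresis. Exposure lasted 24 h. Analysis used bidirectional curve fitting with DMSO as negative control.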

[3] = ATG_NFI_CIS: Attagene CIS-FACTORIAL HepG2 Assay for human Nuclear Factor I (NFI) (AID 2282989); details: HepG2 cis-regulatory reporter, NFI response element transcription; actives raise or lower the signal
How it was run: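 After transient transfection of HepG2 with cis-promoter reporter constructs and 24 h dosing, RNA is reverse-transcribed, amplified, 6-FAM end-labelled and HpaI-digested before capillary analysis. Bidirectional curve fitting against DMSO.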

[4] = target: Myc proto-oncogene protein (Homo sapiens) (UniProt P01106); assay: ATG_Myc_CIS: Attagene CIS-FACTORIAL HepG2 Assay for human Myelocytomatosis (Myc) Proto-Oncogene Transcription Factor (AID 2282990); details: HepG2, Attagene cis-reporter transcription factor activity; actives raise or lower the signal
How it was run: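 DMSO-normalised, bidirectionally fitted reporter mRNA signal. HepG2 cells transfected with cis reporter constructs, treated 24 h; transcripts detected by RT-PCR, 6-FAM primer extension and CE.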

[5] = ATG_NF_kB_CIS: Attagene CIS-FACTORIAL HepG2 Assay for human Nuclear Factor Kappa B (NF-kB) (AID 2282991); details: HepG2 Attagene cis-factorial NF-kB reporter mRNA; actives raise or lower the signal
How it was run: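 Fluorescence of labelled RT-PCR products separated by capillary electrophoresis gives reporter mRNA levels from transfected HepG2 cells exposed 24 h; values are fitted in both directions relative to DMSO.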

[6] = ATG_NRF2_ARE_CIS: Attagene CIS-FACTORIAL HepG2 Assay for human Nuclear Factor Erythroid 2 Related Factor 2 (NFR2) response to Antioxidant Response Elements (ARE) (AID 2282992); details: HepG2 Attagene ARE/NRF2 reporter, transcription factor activity; actives raise or lower the signal
How it was run: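 HepG2 cells transiently transfected with multiplexed cis-element reporter constructs, 24 h after chemical dosing; reporter mRNA quantified by RT-PCR, fluorescent primer extension, HpaI digestion and capillary electrophoresis. Bidirectional fit relative to DMSO.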

[7] = ATG_Oct_MLP_CIS: Attagene CIS-FACTORIAL HepG2 Assay for human Octamer-Binding Transcription Factor (Oct) (AID 2282993); details: HepG2 Attagene cis-factorial Oct reporter, mRNA; actives raise or lower the signal
How it was run: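 Cells of the HepG2 line express promoter-controlled reporter sequences whose mRNA levels, after 24 h treatment, are measured by RT-PCR and capillary electrophoresis. Increases and decreases are scored relative to DMSO.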

[8] = target: Cellular tumor antigen p53 (Homo sapiens) (UniProt P04637); assay: ATG_p53_CIS: Attagene CIS-FACTORIAL HepG2 Assay for human p53 Transcription Factor (AID 2282994); details: HepG2 p53 cis-element reporter, Attagene mRNA; actives raise or lower the signal
How it was run: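 HepG2 cells transiently transfected with cis-regulated multiple reporter transcription units, dosed 24 h. Reporter mRNA measured by RT-PCR, 6-FAM primer extension, HpaI digestion and capillary electrophoresis; bidirectional fit relative to DMSO.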

[9] = BSK_3C_TissueFactor: BioMAP Diversity Plus: 3C Assay for Tissue Factor Biomarker Activity (AID 2282997); details: BioMAP 3C HUVEC, tissue factor biomarker readout; actives raise or lower the signal
How it was run: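 ELISA read-out of Tissue Factor levels on human umbilical vein endothelium collected 24 h after chemical dosing. Gain or loss of signal was fitted relative to DMSO.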

[10] = BSK_3C_uPAR: BioMAP Diversity Plus: 3C Assay for Urokinase-type plasminogen activator receptor (uPAR) Biomarker Activity (AID 2282998); details: BioMAP 3C HUVEC, uPAR biomarker ELISA; actives raise or lower the signal
How it was run: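 Endothelial primary cells of human umbilical vein origin received test chemical; 24 h later uPAR was assayed by ELISA. Fitting was bidirectional, DMSO as negative control.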

Measured: AC50

Cellular tumor antigen p53 (Homo sapiens), sequence (P04637 whole entry, looked up): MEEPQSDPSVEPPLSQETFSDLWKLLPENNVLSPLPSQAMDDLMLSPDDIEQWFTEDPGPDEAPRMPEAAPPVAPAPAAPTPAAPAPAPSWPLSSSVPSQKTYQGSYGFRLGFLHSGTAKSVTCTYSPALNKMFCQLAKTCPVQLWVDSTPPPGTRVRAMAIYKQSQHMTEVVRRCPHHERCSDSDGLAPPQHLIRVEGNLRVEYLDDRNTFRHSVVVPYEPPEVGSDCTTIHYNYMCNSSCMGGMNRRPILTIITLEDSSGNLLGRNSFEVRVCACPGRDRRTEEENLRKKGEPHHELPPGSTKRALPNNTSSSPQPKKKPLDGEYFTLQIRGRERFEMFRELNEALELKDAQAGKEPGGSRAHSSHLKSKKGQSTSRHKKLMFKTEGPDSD
Transcriptional activator Myb (Homo sapiens), sequence (P10242 whole entry, looked up): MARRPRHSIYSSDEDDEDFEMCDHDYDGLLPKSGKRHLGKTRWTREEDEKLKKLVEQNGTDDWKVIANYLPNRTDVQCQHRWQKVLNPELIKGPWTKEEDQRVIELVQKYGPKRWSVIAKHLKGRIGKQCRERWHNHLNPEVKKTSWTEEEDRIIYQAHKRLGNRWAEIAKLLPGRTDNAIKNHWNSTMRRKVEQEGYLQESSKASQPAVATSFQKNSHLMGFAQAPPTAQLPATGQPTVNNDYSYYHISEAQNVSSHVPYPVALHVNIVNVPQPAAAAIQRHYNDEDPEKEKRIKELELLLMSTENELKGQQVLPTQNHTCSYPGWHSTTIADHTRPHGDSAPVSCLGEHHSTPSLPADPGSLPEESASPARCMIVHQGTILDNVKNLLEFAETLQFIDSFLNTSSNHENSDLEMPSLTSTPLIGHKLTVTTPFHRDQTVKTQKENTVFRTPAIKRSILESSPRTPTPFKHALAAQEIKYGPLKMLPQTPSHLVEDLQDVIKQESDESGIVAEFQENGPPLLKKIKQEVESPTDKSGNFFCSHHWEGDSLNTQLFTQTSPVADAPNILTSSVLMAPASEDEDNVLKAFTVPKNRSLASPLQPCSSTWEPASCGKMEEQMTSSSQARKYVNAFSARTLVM
Myc proto-oncogene protein (Homo sapiens), sequence (P01106 whole entry, looked up): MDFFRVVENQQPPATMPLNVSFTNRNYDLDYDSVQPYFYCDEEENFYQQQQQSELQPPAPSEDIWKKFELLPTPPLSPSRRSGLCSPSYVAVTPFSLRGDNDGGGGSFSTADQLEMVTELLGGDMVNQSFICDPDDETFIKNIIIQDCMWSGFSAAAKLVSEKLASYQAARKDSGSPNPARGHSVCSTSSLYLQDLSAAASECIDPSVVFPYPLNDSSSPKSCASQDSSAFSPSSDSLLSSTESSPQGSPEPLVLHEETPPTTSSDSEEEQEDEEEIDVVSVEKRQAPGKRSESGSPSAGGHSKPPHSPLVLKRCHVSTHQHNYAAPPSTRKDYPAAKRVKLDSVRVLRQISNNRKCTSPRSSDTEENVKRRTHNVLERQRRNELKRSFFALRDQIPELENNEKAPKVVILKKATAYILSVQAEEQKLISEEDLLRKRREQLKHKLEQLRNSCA
Nuclear respiratory factor 1 (Homo sapiens), sequence (Q16656 whole entry, looked up): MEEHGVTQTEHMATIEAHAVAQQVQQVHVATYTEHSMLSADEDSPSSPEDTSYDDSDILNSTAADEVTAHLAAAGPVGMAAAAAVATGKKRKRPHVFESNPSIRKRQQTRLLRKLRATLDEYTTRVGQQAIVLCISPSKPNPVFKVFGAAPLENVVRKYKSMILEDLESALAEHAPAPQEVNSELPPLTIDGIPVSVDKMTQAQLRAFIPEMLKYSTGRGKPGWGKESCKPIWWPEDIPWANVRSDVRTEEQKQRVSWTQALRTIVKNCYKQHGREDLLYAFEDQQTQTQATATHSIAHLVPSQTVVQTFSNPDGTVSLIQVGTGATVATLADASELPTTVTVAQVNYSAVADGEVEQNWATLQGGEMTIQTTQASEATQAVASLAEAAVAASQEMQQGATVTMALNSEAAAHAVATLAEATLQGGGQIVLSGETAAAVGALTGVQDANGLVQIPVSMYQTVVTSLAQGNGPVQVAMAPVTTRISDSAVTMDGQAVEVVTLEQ

O=C(O)C(F)(F)OC(F)(F)C(F)(F)OC(F)(F)F
inactive: [1] | [2] | [3] | [4] | [5] | [6] | [7] | [8] | [9] | [10]

CC(C)(C)c1ccccc1OP(=O)(Oc1ccccc1)Oc1ccccc1
active: [6] 19.8 µM | [9] 20 µM | [10] 20 µM
inactive: [1] | [2] | [3] | [4] | [5] | [7] | [8]

Cc1ccc2c(c1N)C(=O)c1ccccc1C2=O
inactive: [1] | [2] | [3] | [4] | [7] | [8]
active: [5] 25.4 µM | [6] 42.4 µM | [9] 20 µM | [10] 3.89 µM

CCC(C)(C)c1ccc(O)cc1
inactive: [2] | [3] | [4] | [5] | [7] | [8] | [9] | [10]
active: [1] 46.1 µM | [6] 33.4 µM

CCOC(=O)c1ccccc1C(=O)OCC
inactive: [1] | [2] | [3] | [4] | [5] | [6] | [7] | [8] | [9] | [10]

O=C(O)C(F)(F)OC(F)(F)C(F)(F)OC(F)(F)C(=O)O
inactive: [1] | [2] | [3] | [4] | [5] | [6] | [7] | [8] | [9] | [10]

COP(=O)(CCC(=O)NCO)OC
inactive: [1] | [2] | [3] | [4] | [5] | [6] | [7] | [8] | [9] | [10]

CCN(CC)c1ccccc1
inactive: [1] | [2] | [3] | [4] | [5] | [6] | [7] | [8] | [9] | [10]

[N-]=[N+]=[N-]
inactive: [1] | [2] | [3] | [5] | [6] | [7] | [8] | [9] | [10]
active: [4] 100 µM

O=P(Oc1ccccc1)(Oc1ccccc1)Oc1ccccc1
active: [6] 28.5 µM | [7] 25.2 µM | [9] 27.3 µM | [10] 32.2 µM
inactive: [1] | [2] | [3] | [4] | [5] | [8]

Cc1ccc(N)cc1N
inactive: [1] | [2] | [3] | [4] | [5] | [6] | [7] | [8] | [9] | [10]

c1cc2c3c(cccc3c1)CC2
inactive: [1] | [2] | [3] | [4] | [5] | [6] | [7] | [8] | [9] | [10]

OCC(F)(F)OC(F)(F)C(F)(F)OC(F)(F)C(F)(F)OC(F)(F)CO
active: [6] 33.2 µM | [8] 29.8 µM
inactive: [1] | [2] | [3] | [4] | [5] | [7] | [9] | [10]

CCC1(c2ccccc2)C(=O)N=C(O)NC1=O (stereo not given)
inactive: [1] | [2] | [3] | [4] | [5] | [6] | [7] | [8] | [9] | [10]

Cc1cccc(N)c1
inactive: [1] | [2] | [3] | [4] | [5] | [6] | [7] | [8] | [9] | [10]

ClC1=C(Cl)C2(Cl)C3C(Cl)C(Cl)CC3C1(Cl)C2(Cl)Cl (stereo not given)
inactive: [1] | [2] | [3] | [4] | [5] | [7] | [8]
active: [6] 14.8 µM | [9] 30.3 µM | [10] 35.8 µM

NC(=O)C(F)(F)C(F)(F)F
inactive: [1] | [2] | [3] | [4] | [5] | [6] | [7] | [8] | [9] | [10]

c1nc[nH]n1
inactive: [1] | [2] | [3] | [4] | [5] | [6] | [7] | [8] | [9] | [10]

CCCCOCCOP(=O)(OCCOCCCC)OCCOCCCC
inactive: [1] | [2] | [3] | [4] | [5] | [6] | [7] | [8] | [9] | [10]

C=CC(=O)OCC(CC)(COC(=O)C=C)COC(=O)C=C
active: [5] 5.65 µM | [6] 1.65 µM | [7] 25.5 µM | [9] 1.5 µM | [10] 3.57 µM
inactive: [1] | [2] | [3] | [4] | [8]

O=C(O)C1C(C(=O)O)C2(Cl)C(Cl)=C(Cl)C1(Cl)C2(Cl)Cl (stereo not given)
inactive: [1] | [2] | [3] | [4] | [5] | [6] | [7] | [8] | [9] | [10]

N#Cc1cc([N+](=O)[O-])ccc1N
active: [6] 27.2 µM | [9] 0.706 µM
inactive: [1] | [2] | [3] | [4] | [5] | [7] | [8] | [10]

FC(F)(F)C(F)(C(F)(F)F)C(F)(F)C(F)(F)CC1CO1 (stereo not given)
inactive: [1] | [2] | [3] | [4] | [5] | [6] | [7] | [8] | [9] | [10]

O=c1ssc(Cl)c1Cl
inactive: [1] | [3] | [8]
active: [2] 33.4 µM | [4] 33.4 µM | [5] 45 µM | [6] 1.08 µM | [7] 51.6 µM | [9] 5.68 µM | [10] 6.09 µM

CC(Cl)CN(C)C (stereo not given)
inactive: [1] | [2] | [3] | [4] | [5] | [7] | [8] | [9] | [10]
active: [6] 28.4 µM

N#Cc1c(-c2ccc(Cl)cc2)[nH]c(C(F)(F)F)c1Br
inactive: [1] | [2] | [3] | [4] | [5] | [8]
active: [6] 0.0823 µM | [7] 0.0675 µM | [9] 20 µM | [10] 0.469 µM

O=C(O)C(F)(OC(F)(F)C(F)(F)C(F)(F)F)C(F)(F)F (stereo not given)
inactive: [1] | [2] | [3] | [4] | [5] | [6] | [7] | [8] | [9] | [10]

COP(=O)(O)OC
active: [10] 0.062 µM
inactive: [1] | [2] | [3] | [4] | [5] | [6] | [7] | [8] | [9]

OCC(F)(F)OC(F)(F)C(F)(F)OC(F)(F)CO
inactive: [1] | [2] | [3] | [4] | [5] | [6] | [7] | [8] | [9] | [10]

Nc1ccc([N+](=O)[O-])cc1Cl
inactive: [1] | [2] | [3] | [4] | [5] | [6] | [7] | [8] | [9] | [10]

COP(N)(=S)OC
inactive: [1] | [2] | [3] | [4] | [5] | [6] | [7] | [8] | [9] | [10]

CCOc1ccc(C(C)(C)COCc2cccc(Oc3ccccc3)c2)cc1
inactive: [1] | [2] | [3] | [4] | [5] | [6] | [7] | [8] | [9] | [10]

CCCCC(CC)COC(=O)c1c(Br)c(Br)c(Br)c(Br)c1C(=O)OCC(CC)CCCC (stereo not given)
inactive: [1] | [2] | [3] | [4] | [5] | [6] | [7] | [8] | [9] | [10]

CCOP(=S)(OCC)SCn1nnc2ccccc2c1=O
active: [2] 58.6 µM | [6] 1.6 µM | [9] 10.7 µM
inactive: [1] | [3] | [4] | [5] | [7] | [8] | [10]

O=[N+]([O-])c1ccccc1
inactive: [1] | [2] | [3] | [4] | [5] | [6] | [7] | [8] | [9] | [10]

CCCCN(CCCC)N=O
inactive: [1] | [2] | [3] | [4] | [5] | [6] | [7] | [8] | [9] | [10]
